# Experimental data taken from the supplement of paper PMC6805474.
# Unmarked numbers belong to inactive results.
# System: Schistosoma mansoni schistosomula (Liberian)
# Test: drug effect (1 - score/DMSO control score) (fraction); higher = more antischistosomal effect, active = 0.5 or more; extreme values may be limits of the assay
# Details: 72 h; 10 µM
# In short: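 Drug effect was calculated by comparing the mean score of the test wells with the mean score of the DMSO wells, and any negative value was set to zero. Duplicate wells of 50 Liberian-strain S. mansoni schistosomula, mechanically transformed from cercariae and pre-incubated at least 12 h, received 10 µM compound in Medium 199 with 5% FCS at 37 °C, 5% CO2, with 0.1% DMSO in the comparison wells. Visual scoring at 10× took place at 24, 48 and 72 h on a quarter-point scale from 3 (normal) to 0 (dead), and a plate counted only if its DMSO wells averaged at least 2.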
row,SMILES,drug effect
1,CC1CCCCN1C(=O)NCCc1coc(-c2ccc(F)cc2)n1 (stereo not drawn),0.236
2,COc1ccc(S(=O)(=O)Nc2ccc(CN3CCN(C(=O)c4cccc(C#N)c4)CC3)cc2)cc1,0.188
3,Cc1cc(Cl)c(S(=O)(=O)N2CCCC2)cc1OCC(=O)NC1CCCCC1,0.212
4,COc1cccc(CC(=O)N2CCC(n3c(C)nc4ccc(F)cc43)CC2)c1,0.394
5,COc1cc(C2=NCCN2)ccc1-c1cn(-c2cccc(C3=NCCN3)c2)nn1,0.394
6,O=C(Nc1cccc(Cl)c1)c1cnc(N2CCN(c3ccncc3)CC2)c(Cl)c1,1 (active)
7,CC[C@@H]([C@H](C)O)n1ncn(-c2ccc(N3CCN(c4ccc(OC[C@@H]5CO[C@@](Cn6cncn6)(c6ccc(F)cc6F)C5)cc4)CC3)cc2)c1=O,0.556 (active)
8,NC(=O)c1cc(Br)ccc1OCCOc1ccccc1,< 0
9,Cc1noc(C)c1C(=O)N1CCCC(c2[nH]c3c(C)cccc3c2-c2ccncc2)C1 (stereo not drawn),0.778 (active)
10,Cc1cc(Nc2ccncc2)n2nc(C)c(-c3ccccc3Cl)c2n1,0.167
11,Nc1ncnc2c1ncn2[C@@H]1O[C@H](COS(=O)(=O)NC(=O)c2ccccc2O)[C@@H](O)[C@H]1O,0.125
12,CC(C)C(NC(=O)Cc1cccc2ccccc12)C(=O)Nc1cccc(C#N)c1 (stereo not drawn),0.333
13,C[C@H]1COc2c(N3CCN(C)CC3)c(F)cc3c(=O)c(C(=O)O)cn1c23,0.0526
14,O=C(c1cc2ccccc2o1)N1CCN(Cc2ccc3c(c2)OCO3)CC1,0.236
15,Cc1cnc(N2CCN[C@@H](Cc3ccccc3)C2)nc1Oc1ccc(-n2ccnc2)cc1,1 (active)
16,CCCNC(=O)N1CCC2(CC1)CC(=O)c1cc(C)ccc1O2,0.111
17,COc1ccc2nc(C)cc(OCC(=O)Nc3ccccc3OC)c2c1,0.25
18,COc1cc(NC(=O)Cc2nn(C)c(=O)c3ccccc23)ccc1Cl,0.0625
19,O=C(Nc1cccnc1)c1c(O)c2cccc3c2n(c1=O)CC3,0.0727

row,SMILES,drug effect
1,OCc1ccc(-c2cncc(Nc3cccc(Cl)c3)c2)cc1,0.152
2,CC(=O)N(CCN(C(=O)c1ccc(F)cc1)c1ccccc1)c1ccccc1,0.0909
3,CCCCc1ccc(NC(=O)Nc2ccc(O[C@H]3CCCC[C@@H]3N(C)c3ccccc3)c(F)c2)cc1,0.875 (active)
4,CCc1c(C)nc(-n2nc(C)cc2NC(=O)c2ccccc2SC)[nH]c1=O,1 (active)
5,CC(C)(C)C(=O)N(CCCCCCN1C[C@H](O)[C@@H](O)[C@H](O)[C@H]1CO)C1CCCCCC1,1 (active)
6,O=C(NC1CC1)c1ccc(N2CCC(Cc3ccccc3)CC2)nc1,0.167
7,Cc1cc(O)nc(-n2nc(C)cc2C)n1,0.576 (active)
8,CCc1ccccc1-n1c(C)cn2c3c(=O)n(C(C(=O)OC)C(C)C)c(=O)n(C)c3nc12 (stereo not drawn),0.636 (active)
9,COc1ccc(N(CCc2cccc(C)n2)C(=O)C2CCCCC2)cc1,0.111
10,CCc1cc(=O)n(C)c(SC(C)C(=O)Nc2ccc(F)cc2)n1 (stereo not drawn),< 0
11,CO[C@@H](C(=O)N1Cc2[nH]nc(NC(=O)c3ccc(N4CCN(C)CC4)cc3)c2C1)c1ccccc1,0.278
12,CN1CCCN(C(c2ccccc2)c2ccc(Cl)cc2)CC1 (stereo not drawn),0.263
13,Cc1cc(Cl)ccc1NC(=O)CCc1ccc(S(=O)(=O)NCC(C)C)cc1,0.375
14,O=C(Nc1ccc(N2CCNCC2)nc1)c1oc(-c2ccccc2)nc1C(F)(F)F,0.625 (active)
15,Cc1cccc(Cn2ccc(NC(=O)c3ccc4c(c3)OCO4)n2)c1,< 0
16,CS(=O)(=O)c1ccccc1C(=O)N(Cc1ccccc1)c1ccccc1,0.4
17,COC(=O)c1c(NC(=O)c2cc3ccccc3oc2=O)sc2c1CCN(Cc1ccccc1)C2,0.556 (active)
18,Cc1ccccc1CN1CCC(O)(c2ccc(Cl)c(C(F)(F)F)c2)CC1,0.188
19,c1ccc(Oc2ccc(-c3cc(N4CCNCC4)[nH]n3)cc2)cc1,0.444
